# Laboratory results as given in PubChem BioAssay AID504850 (National Center for Advancing Translational Sciences (NCATS), 2011).
# Hit rate of the full screen: of about 2,300 compounds, about 1,200 (52%) were called active. Another 34% or so got no clear call; they are omitted. Calls come from the whole dose curve; as a rule, active = well fitted inhibition curve with a large enough effect; inconclusive = small, poorly fitted or top-dose-only effect, or effect the other way; inactive = no such curve, though single readings can be large or run the other way. So high a share suggests a set chosen from earlier hits. Some of the results follow.
# Experiment: Confirmation screen for delayed death inhibitors of the malarial parasite plastid, 48 hour incubation; note: nearly all actives have a fitted effect of over 65% in size
# Conditions: P. falciparum-infected erythrocytes, luciferase growth; series mostly up to 28.7 µM
# Procedure, shortened: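 Erythrocytes infected with luciferase-expressing P. falciparum (2% hematocrit, 0.1% parasitemia) incubated with compounds 48 hours at 37 C, 5% CO2, in RPMI/Albumax. Growth inhibition scored as reduced luminescence after detection reagent.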
# Potency is the fitted concentration of half-maximal effect.
row,SMILES,Potency
1,CC(=O)N1CCSc2ccc(S(=O)(=O)Nc3ccc(C)cc3)cc21,10 µM (active)
2,Cc1ccccc1OCC(=O)NCCC1=CCCCC1,inactive
3,CC(=O)NC(C)c1nc2ccccc2n1CC(=O)N1C(C)CCCC1C (stereo unspecified),inactive
4,COc1ccccc1Nc1nnc(SCc2cc(=O)n3ccsc3n2)s1,12.6 µM (active)
5,Cc1ccc(Cc2cnc(N3C(=N)SC(C)C3=O)s2)cc1 (stereo unspecified),inactive
6,CC1C/C(=C/c2ccncc2)C(=O)/C(=C/c2ccncc2)C1 (stereo unspecified),3.98 µM (active)
7,COCCNC(=O)/C(C#N)=C/C=C/c1ccccc1[N+](=O)[O-],11.2 µM (active)
8,COc1ccc2nc3oc(C(=O)NCc4cccs4)cc3cc2c1,3.55 µM (active)
9,CSCCC(NC(=O)c1ccccc1Cl)C(=O)N1CCN(C(c2ccccc2)c2ccccc2)CC1 (stereo unspecified),3.98 µM (active)
10,CC(C)[C@H](NC(=O)N1CCn2c1nc1ccccc12)C(=O)N[C@H](C(=O)O)c1ccccc1,inactive
11,COc1ccc(/C=C2\CN(Cc3ccccc3)C/C(=C\c3ccc(OC)c(O)c3)C2=O)cc1O,0.891 µM (active)
12,COc1ccc(-c2cc(C(=O)N/N=C/c3ccc4c(c3)OCO4)c3ccccc3n2)c(OC)c1,7.94 µM (active)
13,Cc1cccc(-n2ccc(=O)c(C(=O)Nc3ccc(S(=O)(=O)N4CCOCC4)cc3)n2)c1,11.2 µM (active)
14,COc1ccccc1NC(=O)c1ccc(S(=O)(=O)NCc2ccco2)cc1,inactive
15,Cc1cc(NC(=O)CN2C(=O)NC(c3ccccc3)(c3ccc(C)c(C)c3)C2=O)no1 (stereo unspecified),14.1 µM (active)
16,CC(=O)N(C)C1=C(N2CCOCC2)C(=O)c2ccccc2C1=O,0.631 µM (active)
17,Cc1ccc(OCC(=O)Nn2cnnc2)c(Br)c1,inactive
18,O=C(COc1ccccc1)N1CCN(S(=O)(=O)c2ccc(Br)cc2)CC1,11.2 µM (active)
19,O=C(Cn1c(=O)sc2ccccc21)Nc1nc2c(s1)CCCC2,inactive
20,COc1ccc2c(CC(=O)OCC(=O)Nc3cccc(S(N)(=O)=O)c3)coc2c1,inactive
21,O=C(CCN1C(=O)/C(=C\c2ccc(F)cc2)SC1=S)Nc1ccccc1,inactive
22,O=C(CCl)Nc1ccc(Sc2ccc(NC(=O)CCl)cc2)cc1,2.51 µM (active)
23,Cc1ccc2cc(C)c(SCC(=O)NCc3ccco3)nc2c1,inactive

row,SMILES,Potency
1,COc1ccc(Cl)cc1NC(=O)C1Cc2cc(S(=O)(=O)N3CCCC3)ccc2N1C(C)=O (stereo unspecified),11.2 µM (active)
2,O=C(CCCN1C(=O)/C(=C/c2cccs2)SC1=S)Nc1ccc(O)cc1,11.2 µM (active)
3,CCNc1nc(NCC)n2c(SCC(=O)Nc3ccccc3F)nnc2n1,12.6 µM (active)
4,Cc1ccc(C)c(N2CCN(S(=O)(=O)c3ccc4c(c3)NC(=O)CS4)CC2)c1,11.2 µM (active)
5,CC1=NCCN1CCNC(=O)Nc1ccc(F)cc1,inactive
6,CC(C)c1ccc(/C=C/C(=O)NC(=S)NN2CCOCC2)cc1,inactive
7,CCCc1cc(NCCCN2CCOCC2)n2c(nc3ccccc32)c1C#N,8.91 µM (active)
8,COc1ccc(/C=C2\N=C(SC)N(c3ccccc3OC)C2=O)cc1,14.1 µM (active)
9,Cc1cc(C)cc(-n2c3nc4ccccc4nc3c3c(=O)n(Cc4ccco4)cnc32)c1,12.6 µM (active)
10,Cc1ccc(S(=O)(=O)N2CCC(C(=O)Nc3ccc(S(=O)(=O)N4CCCC4)cc3)CC2)cc1C,14.1 µM (active)
11,CCOc1ccc(NC(=O)C[n+]2ccc(N(C)C)cc2)cc1,2.51 µM (active)
12,CCOc1ccccc1CN1C(=O)NC(C)(c2ccccc2)C1=O (stereo unspecified),inactive
13,COc1ccc(C(C)=O)cc1CSc1nc2ccccc2c(=O)n1-c1ccccc1C,7.08 µM (active)
14,CC(=O)N1CN(C2CCCC2)Cc2c1sc1c2CCCC1,14.1 µM (active)
15,COc1ccc(CN(C(=O)/C=C/C(=O)c2ccc(OC)cc2O)C(C(=O)NC2CCCCC2)c2ccncc2)cc1 (stereo unspecified),7.94 µM (active)
16,Cc1cc(C)cc(NC(=O)c2ccc(CN3CCc4ccccc4C3)cc2)c1,14.1 µM (active)
17,O=C(CSc1nc2nn(-c3ccccc3)c(=O)c-2c2n1CCCCC2)c1ccc(O)c(O)c1,12.6 µM (active)
18,O=C(COc1ccc(Br)cc1)Nc1cc(S(=O)(=O)N2CCCCC2)ccc1N1CCCCC1,5.62 µM (active)
19,CCc1ccc(N/C(SCc2cccc(F)c2)=C(/C#N)C(=O)NCc2ccco2)cc1,10 µM (active)
20,O=C(c1ccc(CS(=O)c2ccccc2Cl)o1)N1CCN(c2ccccn2)CC1 (stereo unspecified),11.2 µM (active)
21,CCCc1cc(NCc2ccccn2)n2nc(C)c(-c3ccccc3)c2n1,5.62 µM (active)
22,CSc1ccccc1OCc1cc(C(=O)NCCCn2nc(C)cc2C)no1,15.8 µM (active)
23,CC1CCCC(NC(=O)c2cc(-c3ccncc3)nc3ccccc23)C1C (stereo unspecified),11.2 µM (active)

row,SMILES,Potency
1,O=C(CSc1nnc(CNc2ccc(F)cc2)o1)c1ccccc1,inactive
2,Cc1nc2scc(C)n2c(=O)c1S(=O)(=O)NCc1ccccc1Cl,inactive
3,CCOC(=O)c1c(NC(=O)CSc2ccccc2C(=O)O)sc(C)c1C,inactive
4,COc1ccccc1-c1cc(C(=O)N/N=C/c2ccc(C)s2)c2ccccc2n1,5.62 µM (active)
5,Cc1nn(C(C)C(=O)Nc2ccccc2Cl)c(=O)c2nn(-c3ccccc3)c(C)c12 (stereo unspecified),14.1 µM (active)
6,CCN(CC)S(=O)(=O)c1cc(NC(=O)C(C)OC(=O)c2[nH]c(C)c(C(C)=O)c2C)ccc1C (stereo unspecified),4.47 µM (active)
7,Cc1cccc(CN2C(=O)c3ccccc3S(=O)(=O)c3ccc(C(=O)NCCCN4CCCC4)cc32)c1,3.98 µM (active)
8,Cc1c(OC(C)C(=O)NCC2CCC(C(=O)O)CC2)ccc2c1oc(=O)c1ccccc12 (stereo unspecified),14.1 µM (active)
9,COc1ccccc1-c1cc(C(=O)N/N=C/c2cccs2)c2ccccc2n1,5.62 µM (active)
10,O=C1c2cccc3cc([N+](=O)[O-])cc(c23)C(=O)N1CCN1CCCC1,10 µM (active)
11,COc1ccc(CN2CCN(C(=O)CCC(=O)Nc3nnc(C4CCCCC4)s3)CC2)cc1F,12.6 µM (active)
12,COc1ccc(-c2c(C(C)=O)c(C)n(C)c2C)cc1,12.6 µM (active)
13,CC(C)N1C/C(=C/c2ccsc2)C(=O)/C(=C/c2ccsc2)C1,5.01 µM (active)
14,O=C(CN(c1ccc2c(c1)OCCO2)S(=O)(=O)c1ccccc1)NCc1ccc(Cl)cc1,7.94 µM (active)
15,CC1(C)Cc2c(ccc3ccccc23)C(c2cc3ccccc3oc2=O)=N1,12.6 µM (active)
16,CC1CCN(C(=O)Cn2cc(C(=O)c3ccco3)c3ccccc32)CC1,14.1 µM (active)
17,Cc1ccc(S(=O)(=O)N(Cc2ccccc2)c2ccccc2C(=O)Nc2ccccc2C(=O)NCc2ccco2)cc1,2.51 µM (active)
18,Cc1ccc(C)c(N(CC(=O)Nc2cc(Cl)ccc2Oc2ccccc2)S(C)(=O)=O)c1,11.2 µM (active)
19,CCN1CCN(c2ncnc3c2c(-c2ccccc2)cn3-c2ccc(F)cc2)CC1,12.6 µM (active)
20,Cc1c(O)ccc(C(=O)CN2CCN(Cc3ccc4c(c3)OCO4)CC2)c1O,14.1 µM (active)
21,Cc1ccc2c(c1)C1CC(C)(O2)N(c2cccc(C(=O)N3CCN(c4ccccn4)CC3)c2)C(=O)N1 (stereo unspecified),12.6 µM (active)
22,O=C(C#Cc1ccccc1)Nc1cccc(F)c1,7.94 µM (active)
23,COc1ccc(Nc2cc(Cl)ccc2C(=O)O)cn1,inactive

row,SMILES,Potency
1,CCCCCCn1ccc(=N)cc1,7.08 µM (active)
2,OC(CN1C2=NCCN2c2ccccc21)c1ccc2c(c1)OCO2 (stereo unspecified),5.01 µM (active)
3,O=C(NNc1nc(-c2ccccc2)cs1)c1ccco1,2.24 µM (active)
4,COC(=O)C(NC(=O)c1ccccc1C)(Nc1ncc(S(=O)(=O)c2ccc([N+](=O)[O-])cc2)s1)C(F)(F)F (stereo unspecified),7.94 µM (active)
5,CCOC(=O)Nc1ccc2c(CNC(C)c3ccccc3OC)cc(=O)oc2c1 (stereo unspecified),14.1 µM (active)
6,O=C(CCl)Nc1c2c(nn1-c1ccccc1)CSC2,2.51 µM (active)
7,Cc1onc(-c2c(Cl)cccc2Cl)c1C(=O)N=C(N)N1CC(C)OC(C)C1 (stereo unspecified),11.2 µM (active)
8,O=C(O)CCn1c(-c2ccccc2)cc2c1CCCC2=O,inactive
9,CCCC(=O)N=C1SC2CS(=O)(=O)CC2N1c1ccc(CC)cc1 (stereo unspecified),7.94 µM (active)
10,CCOC(=O)C1=C(NC(=S)NC(=O)c2ccccc2)c2ccccc2CC1(C)CC (stereo unspecified),11.2 µM (active)
11,O=C(CCl)Nc1ccc(S(=O)(=O)Nc2nccs2)cc1,2.24 µM (active)
12,COc1cc2cc(CN(Cc3cccs3)C(=S)Nc3ccc(C)cc3)c(=O)[nH]c2cc1OC,10 µM (active)
13,Cc1cccc(N2CCN(C(=O)C3CCN(c4ncnc5c4nc4n5CCCCC4)CC3)CC2)c1C,14.1 µM (active)
14,CC(C)N1CCC(N2CCN(Cc3ccc(-c4ccc(Cl)cc4)o3)CC2CCO)CC1 (stereo unspecified),6.31 µM (active)
15,CC(=O)Nc1nc2ccccc2n1Cc1ccc(C)cc1,6.31 µM (active)
16,COc1cccc(C(=O)NNc2c3ccccc3nc3ccccc23)c1,10 µM (active)
17,CCOc1ccc(C2C3=C(Nc4nc(N)[nH]c(=O)c42)c2ccccc2C3=O)cc1 (stereo unspecified),14.1 µM (active)
18,O=S(=O)(c1ccc(F)cc1)N1CCN(c2nc(-c3ccc(F)cc3)cs2)CC1,14.1 µM (active)
19,Cc1oc(=O)c(NC(=O)c2ccc(Cl)cc2)cc1C(=O)c1ccccc1,inactive
20,Cc1cc(C)c(/C=C(\C#N)C(N)=S)c(C)c1,inactive
21,CCN(CC)CCC[C@H](C)Nc1ccnc2cc(Cl)ccc12,0.501 µM (active)
22,COc1cc(/C=C/C(=O)OCC(=O)Nc2c(C)n(C)n(-c3ccccc3)c2=O)cc(OC)c1OC,inactive
